Screen size: about 370,000 compounds; about 5,400 (1.5%) were called active.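 Rule for the calls: active = activation above the mean of all tested compounds plus 3 SD (cut at about 5.5% in these data); inactive = the rest.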 For the sample, actives were picked, then their nearest neighbours and some compounds at random.
Each compound was assayed on DAF-12 nuclear receptor (Haemonchus contortus) (assay: H. contortus DAF-12 nuclear receptor activators, primary screen, cell-based, luminescence, HEK293, lit1-tk-luc reporter (AID 652067;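 note: 100% = response to 3 µM Δ7-dafachronic acid high control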)). Settings: HEK293 hcDAF-12 lit1-tk-luc reporter, at 6.8 µM, active compounds read high, 0% DMSO, 100% Δ7-dafachronic acid.
In the case of `COc1ccc(C(=O)OCCN(C)C2CN(Cc3cn(Cc4cccc(C)c4)nn3)S(=O)(=O)C2)cc1OC` (centres undefined), the activation is reported as -2.89% (inactive).
For `NC(=O)c1ncn([C@@H]2O[C@H](C(=O)O)[C@@H](O)[C@H]2O)n1`, the activation was -0.43% (inactive).
For `CCCCC(=O)N[C@@H]1CC[C@@]23CCCN2C(=O)CCC[C@H]3[C@H]1C`, the activation was 0.2% (inactive).
`O=C(/C=C/c1cnc2ccccc2n1)NC1CCCCCC1` was tested, and the activation was 8.85% (active).
For `COc1ccc(-c2c3c(=O)n(C)c(=O)n(C)c3cn2-c2cccc(OC)c2)cc1`, the activation was 7.44% (active).
For `CC(Oc1ccccc1)C(=O)NN1Cc2ccccc2C1=N` (centres undefined), the activation was -1.32% (inactive).
For `CC(OC(=O)CNC(=O)c1ccco1)C(=O)Nc1ccc(Cl)cn1` (centres undefined), the activation was -2.11% (inactive).
`Cc1cc2ncn(CCCCOc3ccccc3)c2cc1C` was tested, and the activation was -1.91% (inactive).
In the case of `C[C@H](NC(=O)c1ccccc1)C(=O)OCC(=O)c1c[nH]c2ccccc12`, the activation is reported as 4.62% (inactive).
`COc1ccc2c(C(C)c3ccc(N)cc3)cn(C)c2c1` (centres undefined) was tested, and the activation was -0.33% (inactive).
With `CN1CCc2ccccc2C1Cc1ccccc1NC(=O)c1sc2ccccc2c1Cl` (centres undefined) the activation was 6.57% (active).
With `CCNc1nc(-c2cc3ccccc3o2)cs1` the activation was 6.62% (active).
`O=C(NN=Cc1ccco1)C(=O)Nc1ccc(Cl)c([N+](=O)[O-])c1` was tested, and the activation was -1.72% (inactive).
For `COCc1ccc(C(=O)N2CCc3c([nH]c4ccccc34)C2c2ccccn2)s1` (centres undefined), the activation was 0.63% (inactive).
In the case of `CN(CCc1ccccc1)C(=O)Cn1nc(-c2ccccc2)ccc1=O`, the activation is reported as -1.21% (inactive).
In the case of `CC(=O)C1(C(=O)Nc2nccs2)CC(c2ccccc2C(F)(F)F)=NO1` (centres undefined), the activation is reported as -0.69% (inactive).
In the case of `Cc1cnc(NC(=O)c2ccc(Cl)nc2)s1`, the activation is reported as 7.6% (active).
For `Nc1[nH]c(C(=O)c2ccccc2)c(-c2ccc(Cl)cc2Cl)c1C(=O)c1ccccc1`, the activation was -1.47% (inactive).
In the case of `Cc1ccc(S(=O)(=O)NCCC(=O)Nc2cccc(S(N)(=O)=O)c2)cc1C`, the activation is reported as -1.34% (inactive).
For `CCOCCCNC(=O)C(NC(=O)Cc1c[nH]c2ccccc12)c1ccc(OC)cc1` (centres undefined), the activation was 5.82% (active).
`CCCN1C(=O)c2[nH]nc(-c3ccccc3)c2C1c1ccccc1` (centres undefined) was tested, and the activation was -1.32% (inactive).
For `Cc1ccsc1C(=O)N/N=C/c1ccc([N+](=O)[O-])cc1`, the activation was 6.15% (active).
In the case of `CCCCc1nc2ccccc2c(NC(=O)CN2CCN(C)CC2)c1CCC`, the activation is reported as 0.46% (inactive).
For `NC(N)=N/N=C/c1ccc(OCc2ccc(Cl)cc2Cl)cc1`, the activation was -1.35% (inactive).
With `O=C(/C=C/c1cccs1)NCc1cccnc1` the activation was -0.87% (inactive).
For `Cc1cc(CN(C)C(=O)c2cc(COc3ccc(C)c(C)c3)on2)n[nH]1`, the activation was -1.73% (inactive).
In the case of `Cc1nc2ccc(S(=O)(=O)NCC(=O)O)cc2s1`, the activation is reported as -0.41% (inactive).
In the case of `CCSc1nnc(-c2cc3c(s2)-c2ccccc2CC3)o1`, the activation is reported as 2.59% (inactive).
With `Cc1cc(C)c(C=NNc2nc3c([nH]2)c(=O)n(C)c(=O)n3C)c(C)c1` the activation was 1.11% (inactive).
In the case of `Cc1ccc(Cn2cc(CN3[C@@H](C)COc4cc(Br)ccc4S3(=O)=O)nn2)cc1`, the activation is reported as -3.6% (inactive).
With `CC12CCC(C(=O)N3CCN(c4ncccn4)CC3)(c3nc4ccccc4nc31)C2(C)C` (centres undefined) the activation was -0.6% (inactive).
`CC(CCc1ccccc1)NC(=O)c1cnc(Cl)c(Cl)c1` (centres undefined) was tested, and the activation was 6.18% (active).
In the case of `Cc1cc(N2CCN(C(=O)OC(C)(C)C)C[C@H]2C)ccc1N1CCN(Cc2ccccc2)[C@H](C)C1`, the activation is reported as 1.47% (inactive).
`COc1cccc(OC)c1C(=O)N1CCN(Cc2cccnc2)CC1` was tested, and the activation was -1.19% (inactive).
In the case of `O=C(c1cc(C2CCCCN2S(=O)(=O)c2ccccc2)on1)N1CCOCC1` (centres undefined), the activation is reported as -0.3% (inactive).
With `CC(C)c1ccc(Nc2nnc(SCC(=O)c3nnc(-c4ccccc4)o3)s2)cc1` the activation was 6.6% (active).
In the case of `CCC(C)[C@@H](C(=O)OC)N(CCc1cn(Cc2ccccc2)nn1)S(=O)(=O)c1ccccc1Br` (some centres undefined), the activation is reported as -2.4% (inactive).
`O=C(CCn1ccc([N+](=O)[O-])n1)Nc1nccs1` was tested, and the activation was -1.81% (inactive).
For `O=C(NC(Cc1ccccc1)C(=O)O)/C(=C\c1ccccc1)NC(=O)c1ccco1` (centres undefined), the activation was -0.54% (inactive).
In the case of `CC(=O)Nc1nc2ncccn2c1-c1ccc(C(F)(F)F)cc1`, the activation is reported as -1.9% (inactive).
With `COc1cccc(C2c3[nH]c4ccccc4c3CCN2Cc2cccc(C)n2)c1` (centres undefined) the activation was 3.77% (inactive).
For `Cc1cc(OC(=O)NCCc2ccc(F)cc2)ccc1F`, the activation was -1.94% (inactive).
With `C=CCN1C(=O)N(Cc2ccccc2)c2ccccc2S1(=O)=O` the activation was 2.1% (inactive).
`CCSC1(SCC)N=C(N)C2(C#N)C(c3ccccc3)NC(C)=CC12C#N` (centres undefined) was tested, and the activation was -0.75% (inactive).
For `COC(=O)c1ccc(/C=N/NC(=O)C(=O)N2CCCCCC2)cc1`, the activation was -0.19% (inactive).
In the case of `Cn1c(SCC(=O)N/N=C/c2ccc(O)c(O)c2)nc2ccccc21`, the activation is reported as 0.79% (inactive).
`NNc1nc2c(Cl)cccc2s1` was tested, and the activation was 10% (active).
For `CC(C)(C)N1CC(c2nc3ccccc3n2Cc2ccc(F)cc2)CC1=O` (centres undefined), the activation was 0.33% (inactive).
In the case of `COc1cccc(CC(=O)N2CCN(C(=O)C(=O)c3cccc(C(F)(F)F)c3)CC2)c1`, the activation is reported as 1.16% (inactive).
With `O=C(CSc1nnc(-c2ccccn2)n1-c1ccccc1)Nc1ccc2cn[nH]c2c1` the activation was 1.82% (inactive).
With `CC1CCN(C(=O)c2ncn3c2C(=O)N[C@@H](C)C3)CC1` the activation was -0.73% (inactive).
`COc1ccc(C(=O)CSc2nnc(-c3cnccn3)n2-c2ccc(C)cc2)cc1` was tested, and the activation was -3.92% (inactive).
With `CC(C)(C)OC(=O)N/N=C/c1ccc(C(=O)O)cc1` the activation was 7.41% (active).
With `COC(=O)[C@]12C[C@H](CC(=O)NCc3ccccc3)C(=O)N(CCC3=CCCCC3)C1=C[C@H](C(C)C)O[C@@H]2C1CC1` the activation was -1.01% (inactive).
With `Clc1ccc2nc(CSc3ccccc3)cn2c1` the activation was 6.03% (active).
With `CC(=O)OCCN1CCCC12CCC(c1ccccc1)CC2` (centres undefined) the activation was -0.23% (inactive).
In the case of `O=C(NCc1ccco1)C1CCCN(S(=O)(=O)c2ccc(Cl)s2)C1` (centres undefined), the activation is reported as -2.39% (inactive).
In the case of `Cn1cnc(C(F)(F)F)c1-c1ccc([N+](=O)[O-])cc1`, the activation is reported as -1.54% (inactive).
For `O=C(NCc1ccccc1)[C@H]1CCCN1C(=O)[C@H]1CCCN1C(=O)N1CCOCC1`, the activation was 0.81% (inactive).
`Cc1csc(NC(=O)CN2CCCCCC2)n1` was tested, and the activation was 0.84% (inactive).
In the case of `CC(=O)Nc1ccc(NC(=O)COc2ccccc2C(=O)Nc2cccc(Cl)c2Cl)cc1`, the activation is reported as 5.68% (active).
`CC[C@H](C)[C@H]1CNC(=O)C(=O)N1CC1CCN(CCc2ccc(OC)c(OC)c2)CC1` was tested, and the activation was -1.29% (inactive).
In the case of `CCOc1ccc2nc(Cl)c(C3CC(c4ccccc4)=NN3C(=O)c3cccs3)cc2c1` (centres undefined), the activation is reported as -2.57% (inactive).
For `C/C(=N\N(C)C)c1ccc(OCCOc2ccc([N+](=O)[O-])cc2)cc1`, the activation was -0.12% (inactive).
With `O=C(C1CCN(S(=O)(=O)c2ccccc2)CC1)N1CCN(C2CCCCC2)CC1` the activation was -1.68% (inactive).
`Cc1ccnc(NC(=O)Cn2ccc([N+](=O)[O-])n2)c1` was tested, and the activation was 0.29% (inactive).
With `COc1ccc2c(CC(=O)OCC(=O)Nc3ccccc3[N+](=O)[O-])coc2c1` the activation was 0.19% (inactive).
With `COC(=O)C1=C(C)N(Cc2ccccc2C(F)(F)F)C(=NCc2ccc(OC)cc2)NC1c1cccc(C(F)(F)F)c1` (centres undefined) the activation was 0.01% (inactive).
For `CC(C)c1ccc(C=NNc2ccc([N+](=O)[O-])cn2)cc1`, the activation was 9.24% (active).
In the case of `C/C(Cc1ccccc1)=N\NC(=O)CNC(=O)c1ccc2c(c1)OCCO2`, the activation is reported as -2.46% (inactive).
For `N#CC(=C1CCCC1)c1nc(-c2ccc(Cl)cc2)cs1`, the activation was -0.23% (inactive).
With `NC(=O)CSc1c[nH]c2ccccc12` the activation was 6.34% (active).
In the case of `CCCCN1CCN(C(=O)c2ccc3c(c2)NC(=O)C(C)(C)O3)CC1`, the activation is reported as 0.06% (inactive).
`Cc1ccc(C(=O)NCC(=O)O)s1` was tested, and the activation was -0.44% (inactive).
With `O=C(CN1CCCCCC1)Nc1ccc(Cl)cc1F` the activation was -0.52% (inactive).
In the case of `CN1CCN(CCNC(=O)Nc2ccccc2[N+](=O)[O-])CC1`, the activation is reported as -0.05% (inactive).
With `C=CCN1C(=O)[C@@H](CC(=O)NCCCOCCCC)[C@]2(C(=O)OCC)CCCCC/C=C/12` the activation was -0.92% (inactive).
With `CNc1nc(Nc2ccc(C)c(Cl)c2)nc(N)c1[N+](=O)[O-]` the activation was 10.8% (active).
With `CC1=C(C)CC(C(=O)NC(C)CCc2ccccc2)C(C(=O)O)C1` (centres undefined) the activation was -2.02% (inactive).
`COc1cc(SC)ccc1C(=O)Nc1cc(C)ccn1` was tested, and the activation was 9.16% (active).
`N#Cc1ccc(N2Cc3ccccc3/C2=N/C(=O)Nc2ccc(Cl)cc2)cc1` was tested, and the activation was -0.08% (inactive).
`COC(=O)[C@]12C[C@H](CC(=O)NCc3cccc(C(F)(F)F)c3)C(=O)N(Cc3ccc4c(c3)OCO4)C1=C[C@H](COCc1ccccc1)O[C@@H]2C` was tested, and the activation was 0.41% (inactive).
With `CCOC(=O)/C=C/CN(C(=O)OC(C)(C)C)S(=O)(=O)N1CC=CC1` the activation was -0.7% (inactive).
`c1ccc2sc(NN=C3CCCC3)nc2c1` was tested, and the activation was 9.02% (active).
With `CCC(=O)N(Cc1cc2ccccc2[nH]c1=O)c1ccc(OC)cc1` the activation was -1.6% (inactive).
For `Oc1ccc(/C=C/c2c(F)cccc2F)c2cccnc12`, the activation was -3.66% (inactive).
For `Cc1c(C(N)=O)sc2ncn(CCOc3ccccc3)c(=O)c12`, the activation was -0.81% (inactive).
For `O=S1(=O)c2ccc(Br)cc2OC[C@H](Cc2ccccc2)N1Cc1cn(Cc2ccccc2)nn1`, the activation was -0.79% (inactive).
For `CCOc1ccc2nc(C(=O)N3CCCC(C)C3)sc2c1` (centres undefined), the activation was 7.97% (active).

Reference: PubChem BioAssay AID652067 (The Scripps Research Institute Molecular Screening Center, 2013)
